# Assay results published in the OligoGym collection.
# Biological target: CTCFL
# Assay: pooled miR-30 sensor sort-seq; sequence = guide strand
# Conditions: shRNA
# Also: reference of the scale not given here.
row,Sequence,sensor-assay potency score (higher = more potent)
1,TTTCTTTGAAATATCCAGCTAC,0.55
2,TTAGAAGTTGCTTCTGTCGGAA,-0.207
3,TTTATGTTTCTTCTCACTCTGC,-0.0954
4,TTGAATTATGTAAAACATCTTT,-0.709

# Biological target: CTDSP1
# Assay: as above
# Conditions: shRNA
row,Sequence,sensor-assay potency score (higher = more potent)
1,TCGATGACCACGCAGATCTTGT,-1.32
2,TACAGCATTGTCTGGATGGAAG,-1.6
3,TTGTCCAGGATGAGCACCCGCC,-0.921
4,TGAGCACTGAGTACACGTCGTC,-0.158
5,TCCAGGTCGATGACCACGCAGA,-1.79
6,TAGACCTGGTGGACCACCCCAT,-0.5
7,TTGGACTGGGGTCTTAGGGATG,-1.55
8,TTGTTCACTGGCTTGAAGGAGC,-0.757
9,TATTGGACTGGGGTCTTAGGGA,-0.481
10,TTCACTGGCTTGAAGGAGCTGT,0.427
11,TTTGAAGGCACTGACACGGGGC,0.517
12,TACACGTCGTCCACACGGCTGA,-0.19

# Biological target: CTHRC1
# Assay: as above
# Conditions: shRNA
row,Sequence,sensor-assay potency score (higher = more potent)
1,ATGAACTCCATGAACACTGCTT,0.166
2,TCTTTGTAAATGTACACTCCGC,-0.893
3,TTGAATGTGAAATACCAACGCT,-0.453
4,ATAAATTATAGCTTCAATGGGA,0.0197
5,TTTGTAAATGTACACTCCGCAA,-1.33
6,TTAGAGCACTATTTGAACGCAT,-0.079
7,TAAATTATAGCTTCAATGGGAA,-0.0923
8,TAGCAACATCCACTAATCCAGC,-1.03
9,TAGAGCACTATTTGAACGCATC,-1.21
10,TAATTCAATGAACTCCATGAAC,-1.24

# Biological target: CTLA4
# Assay: as above
# Conditions: shRNA
row,Sequence,sensor-assay potency score (higher = more potent)
1,TTGCTCAAAGAAACAGCTGTGA,-0.0499
2,TTACATAAATCTGGGTTCCGTT,-0.355
3,TAGCAATTACATAAATCTGGGT,-0.226
4,TCAATTACATAAATCTGGGTTC,-0.428
5,TTGGATAGTGAGGTTCACTTGA,0.333
6,TTGCAGATGTAGAGTCCCGTGT,-0.673
7,ATCAATTACATAAATCTGGGTT,-0.149
8,TACTCACACACAAAGCTGGCGA,0.197
9,TTTTGCTCAAAGAAACAGCTGT,0.613
10,TTTAGCAATTACATAAATCTGG,0.216
11,TCATCTAGGAAGGTCAACTCAT,-0.426
12,TTTCACATTCTGGCTCTGTTGG,-0.615
13,TTGCTTTTCACATTCTGGCTCT,0.296
14,TTTCTTTAGCATTTTGCTCAAA,-0.998
